Potency and affinity values are given separately. The source made the active and inactive calls.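 Rule for the calls: active = fitted half-maximal concentration for ATP signal loss at most twice the top valid dose; inconclusive = flat curve between -70 and -30%, or an invalid fit; inactive = flat within ±30%, wrong direction, or potency past limit.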

This assay can be described thus: HepG2 cell cytotoxicity, dose response, cytotoxicity control, cherry-picks, set 5 (AID 1053118).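 Note: 0% = neutral control wells and -100% = mitoxantrone positive control wells.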 Particulars: HepG2 viability, ATP luminescence, 72 h; series mostly up to 26 µM; activity change, negative = cytotoxicity: at the top concentration.
Regarding `COCC(=O)Nc1ccc2c(c1)C(=O)N(C)[C@H]1CC[C@H](CC(=O)NCc3ccccc3Cl)O[C@@H]1CO2`, the “activity change, negative = cytotoxicity” value was -9.97% [at 23.5 µM] (inactive).
As for `CN(C)C(=O)c1ccc(-c2ccc3c(c2)[C@@H]2[C@@H](CCN2C(=O)c2ccc(F)cc2)[C@H](CO)N3C)cc1`, the “activity change, negative = cytotoxicity” value was -13.8% (inactive).
`C[C@@H]1CN([C@@H](C)CO)C(=O)c2cccc(NC(=O)Nc3ccc(C(F)(F)F)cc3)c2O[C@H]1CN(C)C(=O)Nc1cccc2ccccc12`: the “activity change, negative = cytotoxicity” value is -23.2% (inactive).
Then `O=C(c1cccnc1)N1C[C@H]2[C@@H](c3ccccc31)[C@@H](CO)N2CC1CCCC1`, with -16.1% (inactive); and `N#C[C@@H]1[C@@H](c2ccccc2C2=CCCCC2)[C@H](CO)N1S(=O)(=O)c1ccccc1`, with -11.6% (inactive); and `CC(NC(=O)CSc1ccc(S(=O)(=O)N2CCOCC2)cn1)c1ccc(Cl)cc1Cl` (stereo not given), with 13.9% (inactive).
For `Cc1ccc(-c2nc3ncccc3o2)cc1NC(=O)c1ccco1`, the “activity change, negative = cytotoxicity” value was -3.25% (inactive).
With `Cc1c(NC(=O)c2ccc3nsnc3c2)cccc1[N+](=O)[O-]`, the “activity change, negative = cytotoxicity” value is 8.97% (inactive).
As to `CCc1ccc(NC(=O)CSc2nnc(-c3ccco3)o2)cc1`, the “activity change, negative = cytotoxicity” value was 13.7% (inactive).
As to `Cn1cnc(S(=O)(=O)N2CCN(c3ccccc3)CC2)c1`, the “activity change, negative = cytotoxicity” value was -33.2% (inactive).
In the case of `C[C@@H]1CN([C@H](C)CO)C(=O)c2cc(NC(=O)CCCN(C)C)ccc2O[C@@H]1CN(C)Cc1ccc(-c2ccccc2)cc1`, the “activity change, negative = cytotoxicity” value was -15.6% (inactive).
For `CN1c2ccc(-c3ccccc3)cc2[C@H]2[C@H](CCN2C(=O)CN2CCOCC2)[C@@H]1CO`, the “activity change, negative = cytotoxicity” value is -8.7% (inactive).
In the case of `CO[C@H]1CN(C)C(=O)c2cc(NC(C)=O)ccc2OC[C@@H](C)N(C(=O)CN2CCOCC2)C[C@H]1C`, the “activity change, negative = cytotoxicity” value was -10.4% (inactive).
On to `Cc1ccc(S(=O)(=O)N2CC[C@@H]3[C@H]2c2cc(-c4cccc(C(=O)N(C)C)c4)ccc2N[C@@H]3CO)cc1`, for which the “activity change, negative = cytotoxicity” value is -14.5% [at 23.5 µM] (inactive).
The result for `O=S(=O)(c1cccc(F)c1)N1CC[C@H]2[C@H](CO)Nc3ccc(-c4cccc(F)c4)cc3[C@H]21` reads -7.37% (inactive); that for `C[C@@H]1CN([C@@H](C)CO)C(=O)c2cc(NC(=O)C3CCCCC3)ccc2O[C@@H]1CN(C)Cc1ccc(-c2ccccc2)cc1`, -15.3% (inactive).
`Cc1ccccc1S(=O)(=O)N1CC[C@H]2[C@H](CO)Nc3ccc(-c4ccc(C#N)cc4)cc3[C@H]21`: the “activity change, negative = cytotoxicity” value is -3.85% (inactive).
The result for `N#C[C@H]1[C@H](c2ccccc2C2=CCCCC2)[C@H](CO)N1S(=O)(=O)c1ccccc1` reads -13.5% (inactive); that for `C[C@H](CO)N1C[C@H](C)[C@@H](CN(C)Cc2ccc(-c3ccccc3)cc2)Oc2ccc(NC(=O)C3CCCCC3)cc2C1=O`, -13.4% (inactive); that for `COC(=O)C[C@@H]1CC[C@H]2[C@@H](COc3ccc(NC(=O)Cc4cccs4)cc3C(=O)N2C)O1`, -10.2% [at 23.5 µM] (inactive).
Then `CC1(C)Cc2c(C#N)c(SCC(=O)c3ccccc3)nc(N3CCOCC3)c2CS1`, with 1.34% (inactive); and `N#C[C@@H]1[C@@H](c2ccccc2C2=CCCCC2)[C@@H](CO)N1S(=O)(=O)c1ccccc1`, with -16.8% [at 23.5 µM] (inactive); and `CN1c2ccc(-c3ccccc3)cc2[C@@H]2[C@@H](CCN2C(=O)CN2CCOCC2)[C@@H]1CO`, with -2.17% [at 23.5 µM] (inactive).
Take `CO[C@H]1CN(C)C(=O)c2cc(NC(=O)Nc3ccc(Cl)c(Cl)c3)ccc2OC[C@@H](C)NC[C@@H]1C`: the “activity change, negative = cytotoxicity” value is -26.6% (inactive).
For the molecule `CCN1CCN(C(c2ccccc2)c2nnnn2Cc2ccccc2)CC1` (stereo not given), the “activity change, negative = cytotoxicity” value is -27.1% (inactive).
In the case of `O=C(NCc1ccccc1)c1ccc(-c2cn[nH]c2)c2ccoc12`, the “activity change, negative = cytotoxicity” value is 42.2% (inactive).
For `NC(=O)C1=C[C@H](c2coc3ccccc3c2=O)C[C@H](OCCCCO)O1`, the “activity change, negative = cytotoxicity” value is -5.67% (inactive).
For `C[C@@H]1CN([C@H](C)CO)C(=O)c2cc(NC(=O)CCCN(C)C)ccc2O[C@H]1CN(C)Cc1ccc(-c2ccccc2)cc1`, the “activity change, negative = cytotoxicity” value was -18.8% (inactive).
Then `C[C@H]1CN([C@@H](C)CO)C(=O)c2cc(NC(=O)CCCN(C)C)ccc2O[C@@H]1CN(C)Cc1ccc(-c2ccccc2)cc1`, with -11.7% (inactive).
As for `COCC(=O)Nc1ccc2c(c1)C(=O)N(C)[C@H]1CC[C@H](CC(=O)NCc3ccccc3Cl)O[C@H]1CO2`, the “activity change, negative = cytotoxicity” value is -9.22% (inactive).
With `Nc1nc(-c2cc3c(cc2Cl)OCCO3)cs1`, the “activity change, negative = cytotoxicity” value was -13.3% (inactive).
For the molecule `Cc1ccc(NC(=O)COC(=O)c2cc(Cl)ccc2[N+](=O)[O-])c(C)c1`, the “activity change, negative = cytotoxicity” value is -3.95% (inactive).
On to `COC(=O)C[C@H]1CC[C@@H]2[C@@H](COc3ccc(NC(=O)Cc4cccs4)cc3C(=O)N2C)O1`, for which the “activity change, negative = cytotoxicity” value was -5.57% (inactive).
As for `O=C(Nc1ccccc1F)N1C[C@@H]2[C@H](c3ccccc31)[C@H](CO)N2C(=O)C1CC1`, the “activity change, negative = cytotoxicity” value was -13.3% [at 23.5 µM] (inactive).
Take `C[C@@H]1CN([C@H](C)CO)C(=O)c2cc(NC(=O)C3CCCCC3)ccc2O[C@H]1CN(C)Cc1ccc(-c2ccccc2)cc1`: the “activity change, negative = cytotoxicity” value was -4.55% (inactive).

The record behind these values is PubChem BioAssay AID1053118 (Broad Institute, 2014).
